Holding throughout (assay): NCI-60 one-dose screen, 48 h (100 = growth as untreated, 0 = no growth, -100 = all killed)
Holding throughout (conditions): 10 µM

The test system of assay [1] is SR leukemia.
Assay [2] concerns RPMI-8226 leukemia.
The subject of assay [3] is OVCAR-8 ovarian.
Assay [4] has as its system OVCAR-5 ovarian.
In assay [5] the test system is OVCAR-4 ovarian.
In assay [6] the test system is SK-OV-3 ovarian.
Assay [7] has as its system IGROV1 ovarian.
The subject of assay [8] is OVCAR-3 ovarian.
Assay [9] has as its system HS 578T breast.
Assay [10] relates to NCI/ADR-RES ovarian.
The test system of assay [11] is T-47D breast.
The subject of assay [12] is BT-549 breast.
For assay [13], the system named is MDA-MB-435 melanoma.
Assay [14] concerns SW-620 colon.
In assay [15] the test system is MCF7 breast.
Assay [16] relates to HCT-116 colon.
Assay [17] deals with HCC-2998 colon.
Assay [18] has as its system KM12 colon.

This note sets out measurements from PubChem BioAssay (NCI).

Compounds without any hit were thinned out: in the full panel of roughly 83,000, 20% have a hit.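 Each cell line was grown in a 96-well plate and treated with one concentration of compound for 48 hours. Values below 10 were considered active.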 A number with no mark means an inactive call. Activity calls are given as the source filed them.

For the compound `CC(=O)Oc1ccc(C2=Cc3ccc(OC(C)=O)cc3OC2C)cc1` (stereo unspecified), the growth was 8.85% (active) in [1]; 19.5% in assay [2]; 60.9% in assay [3]; 122% in assay [4]; 79.4% in [5]; 81% in assay [6]. Moreover, the growth in assay [7] is 55.8%; in [8], 33.1%; in [9], 42.8%; in assay [10], 25%; in [11] it was 88.5%; in assay [12] it was 42.9%. The growth in assay [13] is 25.2%; in assay [14], 47%; in assay [15], 49.1%; in assay [16] it was 38.3%; in assay [17] it was 78.2%; in assay [18], 39%.

With `CC(C)c1[nH]nc2c(NCc3ccc(-c4ccccn4)cc3)nc(SCCN)nc12`, the growth in assay [1] is -7.09% (active); in assay [2], -16.7% (active); in [3], 10.9%; in assay [4], 13.6%; in assay [5] it was -3.8% (active); in assay [6] it was 3.32% (active). Besides, the growth in [7] was 10.3%; in assay [8], 5.51% (active); in assay [9] it was 11.1%; in assay [10], 48%; in assay [11], -15.6% (active); in [12], -32% (active). The growth in assay [13] was -39.6% (active); in assay [14], 5.99% (active); in [15], 1.59% (active); in assay [16], 5.28% (active); in assay [17] it was -22.9% (active); in assay [18], 5.47% (active).

Take `COc1ccc(N2CCN(c3nc(-c4ccccc4)c(C#N)c(=O)[nH]3)CC2)cc1`: the growth in assay [1] is 89.7%; in assay [2], 91.3%; in assay [3] it was 102%; in assay [4], 105%; in assay [5], 102%; in [6], 96.6%. Moreover, the growth was 101% in assay [7]; 103% in assay [8]; 112% in [9]; 98.9% in assay [10]; 85.7% in assay [11]; 93.6% in assay [12]. The growth in [13] is 111%; in assay [14], 113%; in [15] it was 93.9%; in assay [16], 89.9%; in [17] it was 99.8%; in assay [18] it was 96.8%.

Consider `COc1cc(-c2nc3cc(Cl)c(Cl)cc3[nH]2)ccc1OCC(=O)NN`, for which the growth in assay [1] is 77.4%; in assay [2], 107%; in assay [3], 76.4%; in assay [4], 98.1%; in [5], 85.3%; in [6], 93.3%. The growth in assay [7] was 86.6%; in assay [8], 93%; in assay [9] it was 95.1%; in assay [10], 87.8%; in assay [11], 66.9%; in [12], 95%. Moreover, the growth in assay [13] is 63.6%; in assay [14], 80.9%; in assay [15] it was 73.4%; in assay [16] it was 96.1%; in assay [17], 103%; in assay [18], 64.6%.

In the case of `O=C(Nc1cccc([N+](=O)[O-])c1)NN1CCCCCC1`, the growth in assay [1] was 108%; in assay [2], 60.5%; in assay [3] it was 99.2%; in assay [4], 105%; in assay [5], 98.1%; in assay [6], 114%. Besides, the growth in assay [7] is 109%; in assay [8], 87.4%; in assay [9], 97.2%; in assay [10] it was 91.4%; in assay [11], 81.7%; in [12], 107%. The growth in assay [13] was 102%; in assay [14], 95.9%; in assay [15] it was 100%; in assay [16], 94.3%; in assay [17] it was 94.8%; in assay [18] it was 98.7%.

For the compound `C=CCn1c(C)nc2cc(Nc3nc(Nc4ccc5nc(C)n(CC=C)c5c4)c4ccccc4n3)ccc21`, the growth in assay [1] is -44.2% (active); in assay [2], -24% (active); in [3], -40.9% (active); in [4], -92.5% (active); in [5], -100% (active); in assay [6], -95.7% (active). The growth was -93.8% (active) in assay [7]; -99.8% (active) in assay [8]; -48.1% (active) in assay [9]; -23.7% (active) in assay [10]; -60.3% (active) in [11]; -84% (active) in assay [12]. In addition, the growth is -76% (active) in assay [13]; -76.2% (active) in [14]; -89.3% (active) in [15]; -96.5% (active) in assay [16]; -96.1% (active) in [17]; -93.2% (active) in assay [18].

Take `Cc1cc(OI)c(C(C)C)cc1-c1cc(C(C)C)c(OI)cc1C`: the growth in assay [1] is 84.8%; in [2], 103%; in assay [3], 104%; in assay [4], 94.4%; in assay [5], 109%; in [6], 92.4%. Besides, the growth is 98% in [7]; 108% in assay [8]; 109% in assay [9]; 102% in assay [10]; 81.6% in assay [11]; 111% in assay [12]. Besides, the growth was 112% in assay [13]; 113% in assay [14]; 92.6% in assay [15]; 101% in assay [16]; 105% in [17]; 101% in assay [18].

Turning to `CCOC(=O)c1c(C)n(-c2ccc(Cl)cc2)c2ccc(OC(=O)/C=C/c3ccccc3)cc12`, the growth in assay [1] is 26.7%; in assay [2], 67.6%; in assay [3] it was 88.8%; in [4] it was 108%; in assay [5], 81.6%; in assay [6] it was 93.9%. The growth in assay [7] was 88.3%; in assay [8], 77.7%; in [9], 82.6%; in assay [10], 61.7%; in [11], 82.7%; in assay [12] it was 82.2%. In addition, the growth in assay [13] is 9.43% (active); in assay [14] it was 67%; in [15], 59.6%; in assay [16] it was 90.6%; in assay [17], 102%.

Consider `O=[N+]([O-])C1CC2C=CC1C2` (stereo unspecified), for which the growth in assay [1] was 92.4%; in assay [2], 111%; in assay [3] it was 102%; in assay [4], 104%; in assay [5], 99.7%; in assay [6], 102%. Besides, the growth in [7] is 103%; in assay [8], 91.6%; in assay [9], 97.9%; in assay [10] it was 95.6%; in [11], 93%; in assay [12] it was 97.3%. Besides, the growth was 92.7% in assay [13]; 103% in assay [14]; 92.1% in [15]; 107% in assay [16]; 102% in assay [17]; 104% in assay [18].
